# An excerpt weighted towards active compounds, which were near 2.2% of everything screened.
# TLR4 MyD88 comp: blocks binding of human TLR4 to MyD88 | HeLa CL3-4 TLR4/MyD88 BLA complementation, FRET ratio | inhibition, % at 8.4 µM | actives 0.18% (n = 200,000) | AID 861; in the data active = inhibition above about 25%;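 also: 0% = vehicle and 100% = reference inhibitor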
# NOD2 RIPK2 PPI: blocks binding of human NOD2 to RIPK2; CHO BLA complementation NOD2-RIPK2, CCF4 ratio; inhibition, % at 4.98 µM; actives 0.38% (n = 360,000); in the data active = inhibition above about 21%;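 also: 0% = vehicle only and 100% = reference blocker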
# Target sequence (O43353 whole entry, looked up): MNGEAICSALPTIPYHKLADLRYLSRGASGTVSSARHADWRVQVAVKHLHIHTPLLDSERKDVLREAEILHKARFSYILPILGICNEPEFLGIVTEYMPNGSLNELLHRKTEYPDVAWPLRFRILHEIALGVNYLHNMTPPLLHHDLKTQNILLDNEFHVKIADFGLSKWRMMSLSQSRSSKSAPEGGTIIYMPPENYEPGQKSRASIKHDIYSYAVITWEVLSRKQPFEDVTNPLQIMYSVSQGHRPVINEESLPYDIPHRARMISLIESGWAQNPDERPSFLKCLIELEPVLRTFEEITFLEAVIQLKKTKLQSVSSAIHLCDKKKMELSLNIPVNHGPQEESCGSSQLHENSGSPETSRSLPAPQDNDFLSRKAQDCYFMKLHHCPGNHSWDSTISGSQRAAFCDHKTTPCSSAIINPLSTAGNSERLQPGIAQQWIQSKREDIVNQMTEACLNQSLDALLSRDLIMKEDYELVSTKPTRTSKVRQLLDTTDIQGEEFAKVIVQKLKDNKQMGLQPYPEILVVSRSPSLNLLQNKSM
# TMEM16A act: activates or potentiates the mouse TMEM16A chloride channel | B-score at 10 µM | actives 0.3% (n = 340,000) | HEK293 TMEM16A/YFP-H148Q/I152L, iodide quench fluorescence; stronger effect = lower value;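 active = fluorescence-ratio B-score plate-corrected deviation score at least 3 library SD below zero, with starting fluorescence score within 5 deviations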;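 also: channel opened by trigger with iodide after compound preincubation; score built on the fluorescence ratio of max minus min over baseline; more negative score means more quench and so TMEM16A activation or potentiation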
# GRK2 inh: inhibitors of human GRK2 displacing RNA aptamer. P25098. bead flow cytometry, FAM-aptamer displacement from GRK2. inhibition of aptamer binding, % at 10 µM. actives 0.59% (n = 330,000). AID 488847;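 active = inhibition of aptamer binding above 40%, roughly 3 SD of noise, on plates passing a quality check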;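 also: median bead fluorescence of bound FAM aptamer so fluorescent compounds give negative values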
# TLR9-MyD88 block: blocks human TLR9 binding to MyD88; actives 0.21% (n = 340,000); CHO BLA complementation TLR9-MyD88, CCF4 FRET ratio; Q9NR96+Q99836; AID 504734; inhibition, % at 4.98 µM;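 active = inhibition above the mean over all tested compounds plus 3 SD, cut at about 21% in these data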;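 also: 0% = DMSO only wells and 100% = clavulanate BLA inhibitor control wells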
# ANO1 block: inhibitors of mouse TMEM16A calcium-activated chloride channel; Q8BHY3; HEK293 TMEM16A/YFP iodide influx fluorescence, ionomycin; normalized B-score (activity score, 25-100; higher = stronger inhibition) at 10 µM; actives 1.2% (n = 310,000); AID 588511;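 active = ratio plate-corrected score three or more library SD toward inhibition, starting fluorescence score within five deviations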;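 also: score derived from kinetic fluorescence span divided by baseline fluorescence per well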
# Numbers without * were called inactive; i = inactive; / = not tested or not shown.
SMILES,TLR4 MyD88 comp,NOD2 RIPK2 PPI,TMEM16A act,GRK2 inh,TLR9-MyD88 block,ANO1 block
O=c1c2ccccc2nc(COc2ccccc2)n1/N=C/c1cc([N+](=O)[O-])ccc1O,-8,-7,i,0,11,100*
OC[C@@H]1CN(CCN2CCOCC2)C[C@H](n2cnc3c(Nc4ccccc4)ncnc32)O1,/,-3,/,/,/,/
Cc1cccc(C)c1NC(=O)c1c(C)nn(-c2ccccc2)c1Cl,-1,0,i,0,3,i
O=C(NCC[C@H]1CC[C@H](NS(=O)(=O)c2ccccc2F)[C@@H](CO)O1)c1ccc(F)cc1,/,3,/,/,/,/
COc1ccc(S(=O)(=O)N2CCOC2CNC(=O)C(=O)NCCCn2ccnc2)cc1OC (stereo unspecified),11,-4,-15*,0,-13,i
Cc1ccc(S(=O)(=O)N2[C@@H](CCO)OC[C@H]2C(C)C)cc1,/,4,/,/,/,/
Cc1c(CC(=O)O)c(=O)oc2c(C)c(OCc3nn[nH]n3)ccc12,/,5,-4.9*,0,3,i
Cc1ccc(C(=O)NC(C)C2CC3CCC2C3)c(C)c1 (stereo unspecified),/,-11,i,4,-11,i
O=S(=O)(N/N=C/c1ccc(F)cc1)c1ccccc1,-9,9,i,3,11,25*
Cc1ccc(C(=O)Nn2cnnc2)cc1Cl,/,-4,i,0,0,i
Cc1ccc(S(=O)(=O)N2[C@@H](c3ccccc3)C(C(=O)O)=CC[C@H]2c2ccc(C(C)C)cc2)cc1,/,-8,i,0,-6,100*
COc1cccc(CN2CCC2(C)C(=O)Nc2cccc(Oc3ccccc3)c2)c1F (stereo unspecified),/,-2,/,/,/,/
CCc1nnc(NC(=O)c2nn(-c3ccccc3)nc2C)s1,/,6,i,1,-10,i
CCCCOCCCNC(=O)C[C@@H]1C[C@@]2(C(=O)OC)CC(C)(C)CC=C2N(Cc2cccc3ccccc23)C1=O,/,-6,/,/,/,/
CCOc1ccc(Oc2ccc(C(F)(F)F)cc2N)cc1,-9,-5,i,4,-5,i
CC1=NN(c2ccc(C(=O)O)cc2)C(=O)/C1=C/c1ccc(-c2ccccc2F)o1,/,-5,i,0,-4,100*
COc1ccc(NC(=O)CSc2nc3c(cc2C#N)CN(C)CC3)cc1,/,-11,i,0,-4,i
O=[N+]([O-])c1ccc(NN=Cc2ccccc2)nc1,/,14,i,/,4,/
CCCCCCCCn1ccc(=N)cc1,/,-15,i,0,2,i
Cn1ncc2c(N3CCN(c4ccccc4F)CC3)ncnc21,-12,6,i,0,1,i
CCOC(=O)c1c(CSC(=N)N)n(-c2ccc(C)cc2)c2cc(Br)c(OC(C)=O)cc12,-12,10,i,1,-9,100*
COCCNC(=S)N/N=C1\CC(C)CC(C)(C)C1 (stereo unspecified),4,3,i,5,5,i
CCCc1nc2cc(Cl)c([N+](=O)[O-])cc2o1,-5,-16,i,1,3,100*
CCOP(=O)(c1ccccc1)C(O)c1ccccc1 (stereo unspecified),4,-7,i,0,10,i
CC(C)Oc1ccc(CNC(=O)CC(c2ccccc2)c2cc(Cl)ccc2O)cc1 (stereo unspecified),-7,-20,i,1,5,100*
SMILES,TLR4 MyD88 comp,NOD2 RIPK2 PPI,TMEM16A act,GRK2 inh,TLR9-MyD88 block,ANO1 block
CCOC(=O)CSc1nnc(NC(=O)c2cccc(S(=O)(=O)N3CCCCCC3)c2)s1,-6,-3,i,0,0,25*
O=C(NCC1(c2ccccc2)CCCC1)C1(c2ccccc2)CCCC1,9,-1,i,0,-8,100*
CCOC(=O)c1sc(NC(=O)c2ccc(S(=O)(=O)N(C)C)cc2)nc1C,1,-13,-14*,4,-1,i
CCn1c(=NC(=O)c2cccc(N3C(=O)CCC3=O)c2)sc2c(OC)ccc(OC)c21,-4,1,-6.4*,0,10,i
O=C(O)c1cccc(NC(=S)N/N=C/c2ccccc2OCc2ccc(Br)cc2)c1,-5,-3,i,0,8,25*
CC(C)c1nc(NCCO)c2nnn(Cc3ccccc3)c2n1,10,-6,i,3,-1,i
CC(C)(C)OC(=O)C[C@@H]1C/C=C\C[C@@H](CC(=O)N(CCO)Cc2ccccc2)C(=O)NCCOC1=O,/,-2,-4.8*,7,-19,/
O=C(O)c1cc2c([nH]c1=O)CCCC2,0,5,i,2,-3,i
Cc1cc(C)n2c(NC3CCCCC3)c(CC(C)C)nc2n1,/,9,/,/,/,/
O=c1[nH]c(CSc2nc3ccccc3[nH]2)nc2c1cnn2-c1ccccc1,3,-2,i,3,-9,100*
CCCCCCC(C)n1cc(C(C)=O)c(=O)[nH]c1=O (stereo unspecified),4,-5,i,0,-4,100*
COC(=O)CNC(c1ccccc1)c1cc(C)ccc1NC(=O)CNC(=O)OCc1ccccc1 (stereo unspecified),5,6,i,0,-2,i
COC(=O)c1sc(NC(=O)COc2ccc(OC)cc2)nc1C,3,-2,i,0,7,i
COc1ccc2nc(SCCOC(=O)Nc3ccc(Cl)cc3)nc(C)c2c1,5,-2,i,2,1,25*
COc1cccc(/C=N/NC(=O)c2cc3cc([N+](=O)[O-])ccc3s2)c1O,1,-8,i,87*,-7,i
CCOc1ccc(C(=O)CC(C(=O)O)N2CCCCC2)cc1 (stereo unspecified),/,-7,i,43*,-7,/
Cc1cc(Cl)ccc1OC(C)C(=O)Nc1ccc(S(=O)(=O)Nc2cnc3ccccc3n2)cc1 (stereo unspecified),7,-4,i,2,2,100*
CCc1nc(Nc2cccc(F)c2)c2oc3ccccc3c2n1,/,8,i,0,-1,i
Cc1cc(=O)oc2cc(OCC(=O)Nc3cccc(S(=O)(=O)N(C)C)c3)ccc12,-9,-5,i,56*,1,i
CC1CCN(C(=O)C2CCN(CC(C)c3ccccc3)CC2)CC1 (stereo unspecified),-1,-5,i,0,-12,25*
COc1cc(/C(C)=N/NC(=O)c2cccc(S(=O)(=O)N3CCCC3)c2)cc(OC)c1OC,/,0,i,50*,-6,i
